Data from PubChem BioAssay AID485297 (National Center for Advancing Translational Sciences (NCATS), 2010).
In all, about 320,000 compounds went through this assay and about 9,100 (2.8%) were called active. About 3% were inconclusive and are not listed. The full list was thinned out, with actives kept by preference. Unmarked numbers belong to inactive results. The call rests on the fitted dose curve; in most records, active means well fitted activation curve with a large enough effect; inconclusive means small, poorly fitted or top-dose-only effect; inactive means no such curve, though single readings can be large or run the other way.

Test: qHTS Assay for Rab9 Promoter Activators; further: nearly all actives have a fitted effect of over 60% in size; on activation, negative = inhibition: % of control where 0% means no effect
Details: Huh7 Rab9 promoter-luciferase reporter, luminescence, 24 h; series mostly up to 9.22 µM; activation, negative = inhibition: at the top concentration
In short: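 Luciferase signal after 10 min detection reagent at ambient indicates Rab9 promoter upregulation; stably transfected Huh7 cells were treated 24 h with compound in DMSO at 37 °C, 5% CO2.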
Potency means the concentration at half of the fitted maximal effect.

Row | Structure (SMILES) | activation, negative = inhibition [%] | Potency
1 | COc1ccc(C(=O)CSc2nnnn2C)c(OC)c1 | -1.76 | 
2 | O=C(NCCc1ccc(C(F)(F)F)cc1)c1ccc2c(c1)OCO2 | 0.109 | 
3 | COc1ccc(NC(=S)N2N=CCC2c2ccccc2)cc1 (centres undefined) |  | 3160 nM (active)
4 | COc1ccc(-c2sc3ccc(OC)cc3c2C#Cc2ccccn2)cc1 | -0.366 | 
5 | Cc1ccc(-n2nc3ccc(NC(=O)/C=C/c4ccco4)cc3n2)cc1C | 15.4 | 
6 | COc1ccc(N(CC(=O)NCCSCc2cccc(Cl)c2)S(C)(=O)=O)cc1 | -0.778 | 
7 | COc1ccc(CCNC(=O)CCc2ccccc2O)cc1OC | 19.5 | 
8 | CCCn1c(CCNc2nc(-c3ccc(OC)cc3)cs2)nc2ccccc21 | 4.91 | 
9 | CCOC(=O)c1ccc(NC(=O)Cc2cccs2)cc1 |  | 4470 nM (active)
10 | CCCCN(C(=O)C1CCC1)c1c(N)n(Cc2ccccc2)c(=O)[nH]c1=O | -2.45 | 
11 | CCc1ccc(Nc2nnc(SCC(=O)c3ccc4c(c3)NC(=O)CO4)s2)cc1 | -30.9 | 
12 | O=C(CN1CCN(S(=O)(=O)c2ccc(Cl)s2)CC1)N1CCCCC1 | 1.18 | 
13 | CC1CCN(c2c(NCc3ccc(C(=O)NCc4ccccc4)cc3)c(=O)c2=O)CC1 | 0.271 | 
14 | COc1cccc(/C=C/c2ccc3ccccc3n2)c1OC(C)=O |  | 447 nM (active)
15 | Cc1cccc(-n2cnc(C(=O)Nc3cccnc3)c2)n1 |  | 2240 nM (active)
16 | Cc1c(O)c(C)c2c(c1O)C(=O)C[C@@H](c1ccccc1)O2 | -3.21 | 
17 | c1ccc2[nH]c(-c3nc4ccccc4[nH]3)nc2c1 |  | 631 nM (active)
18 | Cc1nc2ccc(NC(=O)C3CCCCC3)cc2s1 | 24.9 | 
19 | NNC(=O)c1ccc(Cl)cc1Cl | -0.559 | 
20 | Nc1ccc(Nc2cc(O)c3ncccc3c2)cc1 | -37.2 | 
21 | O=C(CN1CCN(S(=O)(=O)c2cccc(Cl)c2)CC1)N1CCCCC1 | -2.8 | 
22 | COc1ccc(C)cc1NC(=O)CCCN1C(=O)NC(C)(C)C1=O | 2.01 | 
23 | CCn1nnnc1SCC(=O)Nc1ccc(N(C)C)cc1 | 24.8 | 
24 | Cc1cc(SCc2c(F)cccc2Cl)nc(=O)[nH]1 | 8.66 | 
25 | COc1ccc(Oc2c(Cl)cnn(-c3ccccc3)c2=O)cc1 | -8.14 | 
26 | CCCCCN1CC(O)=C(c2nc(-c3ccc(Cl)cc3)cs2)C1=N | -1.52 | 
27 | Cc1cc(C)nc(Nc2cc([N+](=O)[O-])ccc2C)n1 | -11.1 | 

Row | Structure (SMILES) | activation, negative = inhibition [%] | Potency
28 | COc1ccccc1OCC(=O)OCn1c(SC)nnc(C)c1=O | -2.91 | 
29 | O=C(CSc1nc2[nH]c(=O)[nH]c(=O)c2s1)Nc1cccc(F)c1 | 1.4 | 
30 | Cc1cccc(N(Cc2ccccc2)C(=O)c2ccccc2F)c1 | 8.75 | 
31 | COc1ccc2[nH]c(C(=O)Nc3ccccc3Cl)cc2c1 | -0.505 | 
32 | CCCNC(=O)c1c(Cl)cnn1-c1ccc(C)cc1 |  | 2510 nM (active)
33 | COc1ccc(C2(C)ON(c3ccccc3C(F)(F)F)C2=O)cc1 (centres undefined) | -2.59 | 
34 | CCOC(=O)N1CCC(NC(=O)c2cnn3ccccc23)CC1 | 1.89 | 
35 | COc1ccc(NS(=O)(=O)c2ccc(C)c(C(=O)NCC(c3cccs3)N3CCOCC3)c2)cc1 (centres undefined) | 0.739 | 
36 | COc1ccc(Cl)cc1C(=O)OCC(=O)NCc1cccs1 | 2.82 | 
37 | CSc1ccccc1C(=O)OCC(=O)N1CCN(C(C)=O)CC1 | 10.5 | 
38 | c1c2c(cc3sc(N4CCCCC4)nc13)OCCO2 |  | 355 nM (active)
39 | N#Cc1c(NC(=O)C2CCCO2)sc2c1CCCCC2 (centres undefined) |  | 2240 nM (active)
40 | CN(CC(=O)NCCc1ccc(F)cc1)CC(=O)Nc1ccc(F)c(F)c1F | -3.52 | 
41 | CCOC(=O)c1cc2c(nc1NC(=S)Nc1ccccc1)CC(C)(CC)OC2 (centres undefined) | 2.37 | 
42 | Cc1ccc(OCC(=O)Nc2ccccc2C(=O)NC2CC2)cc1 | -0.812 | 
43 | COc1cc(OC)c(N2CC(C(=O)Nc3cc(Cl)ccc3N3CCOCC3)CC2=O)cc1Cl (centres undefined) | -16.4 | 
44 | COc1ccccc1C(=O)NCCC(=O)NC1=NCCS1 | 0.791 | 
45 | Cc1ccccc1-c1cc(C(=O)NCC2CC2)n(CC2CC(c3cccnc3)=NO2)n1 (centres undefined) | -2.34 | 
46 | CCCCN(CC(=O)Nc1cccc(S(=O)(=O)N2CCCC2)c1)Cc1nc2ccccc2c(=O)[nH]1 | -5.14 | 
47 | CC(=O)Cn1ncc(N2CCOCC2)c(Br)c1=O | -3.1 | 
48 | COc1cccc(OCC(=O)Nc2ccccc2C(N)=O)c1 |  | 2820 nM (active)
49 | O=C(NCc1ccc2c(c1)OCO2)c1ccc(Cl)s1 | 13 | 
50 | CC1CCCN(C(=O)c2cc(-c3ccco3)nc3ccccc23)C1 (centres undefined) | -3.82 | 
51 | Cc1ccc(CSc2ccc(S(=O)(=O)N3CCCCC3)cn2)cc1 | -3.41 | 
52 | Cn1cc([N+](=O)[O-])c(C(=O)Nc2cnn(Cc3ccc(F)cc3)c2)n1 | -0.795 | 
53 | CCC(C)N(C)C1CCN(C(=S)Nc2ccc(OC)cc2)CC1 (centres undefined) | 0.502 | 
54 | Cc1nc2cc(NC(=O)Nc3cccc(F)c3)ccc2n1C |  | 89.1 nM (active)
